In all, about 69,000 compounds went through this assay and about 8,600 (12%) showed an effect of 50% or more. The sample as a whole holds a higher share of strong results than the screen did.

This experiment deals with Plasmodium berghei. Kind of experiment: Screen against P. berghei liver stage (PbLuc), transformed with Luciferase, at 10uM. The class given is functional, HepG2. Conditions: tested at 10 uM.
As to `COC1CCN(C(=O)CCn2cccn2)CC1`, the INHIBITION came out at -9.85%. The same measure for `COc1ccccc1-n1nc(C(C)C)nc1Cc1nnc(N)s1`: 17.6%. The same measure for `Cc1nn(CC(=O)n2cccn2)c(C)c1I`: 8.53%; for `CC(C(=O)NC(N)=O)N(C)CCCc1cc(-c2ccccc2)no1` (configuration not stated): -28.36%; for `COc1ccc2[nH]c(=O)c(CN(C)C(C)c3ccccn3)cc2c1` (configuration not stated): -3.55%.

As to `CCn1ncnc1C(C)Nc1cc(C2CCNCC2)nc(C)n1` (configuration not stated), the INHIBITION stood at -63.5%. As for `Cc1nc2[nH]cnc(Nc3ccn(C)n3)c-2n1`, the INHIBITION was found to be 25.9%. The value for `CC(C)CCc1noc(C[S+]([O-])CC(=O)NCc2ccccc2)n1` (configuration not stated) was 55.3%. The same measure for `CN1CC[C@]2(CN(S(C)(=O)=O)C[C@H]2c2ccccc2)C1=O`: 48.4%. In the case of `CN1C(=O)C[C@H]2[C@H]1CCN2Cc1cccc(C#N)c1`, the INHIBITION is 7.77%. As to `CCc1c(C)sc2nc3n(CCN4CCOCC4)nc(SC)n3c(=O)c12`, the INHIBITION is 17.7%. The value for `CS(=O)(=O)c1ccc(NC(=O)CSc2ccc3c(c2)CCC3)cc1` was 31.2%; that for `Cc1ncnc2c1CCN(Cc1nccs1)CC2` was 8.85%; that for `CN(C)[C@H]1CN(C(=O)CCc2cccc(F)c2)C[C@@H]1C1CC1` was 30.9%. The same measure for `O=C1CC(c2ccncc2)C2(CCN(C(=O)NC3CC3)CC2)N1` (configuration not stated): 33.4%. The same measure for `Cc1c(CNCC(C)Oc2cccnc2)c2ccccc2n1CC(N)=O` (configuration not stated): -36.6%; for `CCN1CCC(NC(=O)CN2CCc3c(nc(C4CC4)n3C)C2)CC1`: 24.8%; for `Cc1ncsc1CN1C[C@@H]2COC[C@]2(CNC(=O)c2ccccc2)C1`: -49.6%. Consider `COCCNC(=O)[C@@]12CCO[C@@H]1CCN(Cc1scnc1C)C2`, for which the INHIBITION was found to be 8.67%. The value for `COc1cc(F)ccc1N(C)Cc1ccncc1` was -24.9%; that for `CCn1ccnc1CN1CCN(c2cc(C)nc(C3CCCN3)c2)CC1` (configuration not stated) was 11.02%. Turning to `O=C1NCC(C(=O)Nc2ncc(Cc3cccc(F)c3)s2)N1` (configuration not stated), the INHIBITION amounted to 12.7%. The value for `CCOC(=O)CN1CCC(NC(=O)OC(C)(C)C)CC1` was 32.3%. Consider `Fc1ccc(CN2CCO[C@H]3[C@H](OCc4ccncc4)CC[C@@H]32)cc1`, for which the INHIBITION came to 92.8%.

For `Cc1noc(C)c1CN1CCC2(CC1)NC(=O)CC2c1ccncc1` (configuration not stated), the INHIBITION is 25.5%. The value for `CS(=O)(=O)N1C[C@@H]2COC[C@]2(CN2CCOCC2)C1` was 65.9%; that for `CNc1ncc(-c2csc(NC(=O)C[C@H]3COCCN3)n2)cn1` was 24.8%. The same measure for `Cc1noc(CN(C)c2ccccc2)n1`: 29.8%; for `Cc1nc(C(=O)N2CCCC2c2noc(C)n2)c[nH]1` (configuration not stated): 0.914%; for `FC(F)Oc1ccccc1CN1CCCC(c2nccn2CC2CC2)C1` (configuration not stated): 74.5%. The same measure for `CCN1CC2(CC1=O)CN(C(=O)C(C)C)CCN(S(C)(=O)=O)C2` (configuration not stated): 46.7%; for `CCN1CCC2(CN(C(=O)N(C)C)CC23CCN(CC2CC2)CC3)C1=O` (configuration not stated): -38.1%.

Regarding `COCC(=O)N1CCC(c2cc3ncccc3c(O)n2)CC1`, the INHIBITION is recorded as -27.4%.

Consider `Cc1ccnc(NC(=O)C2CCN(CCCc3cn[nH]c3)CC2)c1`, for which the INHIBITION is reported as 54.5%. The same measure for `CC(=O)N1CCCC2(CCN(c3ccccc3)C2=O)C1` (configuration not stated): 2.58%; for `O=c1[nH]c2csnc2c(=O)n1Cc1ccc(Br)cc1`: 29.1%; for `CCN(CC1CCOC1)C(=O)c1cc(Cl)c2c(c1)OCO2` (configuration not stated): 56.6%. `Cc1cnn(C2CN(Cc3ccc4c(c3)OCCO4)C2)c1`: the INHIBITION is 57.5%.

Take `Cc1ccc(CN2CCO[C@H]3[C@H](OCc4cccnc4)CC[C@@H]32)o1`: the INHIBITION was determined as 56.4%.

Consider `OCCN(Cc1ccno1)Cc1cc(Br)ccc1F`, for which the INHIBITION was 25.3%. The value for `NC1CCC(Nc2nccc(CCC(F)(F)F)n2)CC1` (configuration not stated) was 75.6%; that for `CN(C)C(=O)CO[C@H]1CN(Cc2ccsc2)[C@@H]2COC[C@H]12` was -0.284%. As to `O=C(O)CCc1cc2n(n1)CCCN(C(=O)c1ccc3cc[nH]c3c1)C2`, the INHIBITION is 8.47%. The same measure for `Cc1cc(CN2CC[C@H]3C[C@H](C(=O)Nc4cccnc4C)O[C@@H]3C2)no1`: 48.6%.

For the compound `O=C(c1cc2c(s1)CCC2)N1CCC(c2cnccn2)CC1`, the INHIBITION is 28.5%. The value for `O=C(O)c1ccc2c(CN3CCCC3)c[nH]c2c1` was 42.3%.

Consider `Cc1ccccc1-n1nccc1NC(=O)CCOC(C)C`, for which the INHIBITION was 43.8%. The same measure for `Cc1nc2ccc(C(=O)N3CCn4c(C)nnc4C3)cc2nc1C`: 1.56%; for `CC(C)CNC(=O)C1(Cc2ccccc2-c2cccs2)CCNC1` (configuration not stated): 14.7%; for `CC1(c2ncc(CN(CC(=O)O)Cc3ccccc3)cn2)CCCCO1` (configuration not stated): 16.9%. In the case of `Cc1nnc(SC2CCc3ccccc3NC2=O)n1C` (configuration not stated), the INHIBITION is given as 38.1%. The same measure for `CN1CC(Nc2ccc(Br)cc2C#N)CCC1=O` (configuration not stated): 58.9%; for `Cc1ccc(N2CC3(COCCN(Cc4nccs4)C3)OCC2=O)s1` (configuration not stated): -17%; for `COCC(C)N(C)C(=O)CCc1c(C)nc2c(C#N)cnn2c1C` (configuration not stated): 63.8%. The same measure for `CCc1nc(N2CCN(c3ncccc3C#N)CC2)c2cnn(C)c2n1`: 53.7%. Take `Cn1cccc1CN1CCc2c(nc(-c3ccccn3)[nH]c2=O)C1`: the INHIBITION was 6.32%. The value for `COCCCN1C(=O)CC[C@H]2CN(Cc3cc4ccccc4o3)CC[C@H]21` was 73.9%; that for `O=C(O)c1c(-c2ccncc2)ncc2c1CCN(C1CCOC1)C2` (configuration not stated) was -12.4%; that for `O=C(NC1CC1)C1CCCN(c2cc(-n3cncn3)ncn2)C1` (configuration not stated) was 40.4%. The value for `CCCc1cc(NC2CCc3nc(CC)nn3C2)n2ncnc2n1` (configuration not stated) was 16.6%; that for `CN(CCc1ccccn1)Cc1nccn1Cc1ccccc1` was 81.2%. Regarding `O=C1CC2(CCN(c3nncs3)C2)CN1c1ccc2c(c1)OCCO2` (configuration not stated), the INHIBITION is listed as -7.29%.

As for `Cc1c[nH]nc1C1CCCN(c2cnccn2)C1` (configuration not stated), the INHIBITION turned out to be 4.73%. The same measure for `Cc1cc(N2CCC(Cc3cccnc3)C2)ncn1` (configuration not stated): -2.09%; for `O=C(COc1cccc(Cl)c1)N1CCOCC(O)(CN2CCCC2)C1` (configuration not stated): -18.9%. The value for `Cc1cc(C)n(-c2ccc(CNCc3ccc(C)o3)cn2)n1` was 34.75%; that for `CC(NC1CCN(CC(=O)N(C)C)CC1)c1cnn(C(C)C)c1` (configuration not stated) was 19.8%.
